Reference: PubChem BioAssay (NCI)
Compounds without any hit were thinned out: in the full panel of roughly 79,000, 15% have a hit. Activity calls are given as the source filed them. Cut-off read from the data, not from the text of the source: active = growth inhibition above about 70%; inactive = the rest.

Legend:
[1] = NCI Yeast Anticancer Drug Screen. Data for the rad50 strain (AID 155);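 note: 0% = growth of vehicle-only cultures of the same strain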; details: S. cerevisiae rad50 strain growth inhibition; at 50.0 µM; active compounds read high
Outline: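 A DNA repair-deficient yeast mutant serves as the test organism; compound-induced growth inhibition is calculated against vehicle-treated cells.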

[2] = NCI Yeast Anticancer Drug Screen. Data for the mec2-1 strain (AID 157); details: S. cerevisiae mec2-1 strain, at 50.0 µM, active compounds read high
Outline: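 Using mec2-1 yeast: add compound, measure growth, express inhibition versus vehicle-treated cultures.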

[3] = NCI Yeast Anticancer Drug Screen. Data for the sgs1 mgt1 strain (AID 161);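 note: 0% = growth of cultures given vehicle only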; details: S. cerevisiae sgs1 mgt1 strain, at 50.0 µM, active compounds read high
Outline: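 Percent growth inhibition was derived by comparing compound-exposed mutant yeast with vehicle-exposed cultures. The strain carries alterations in DNA damage repair.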

[4] = NCI Yeast Anticancer Drug Screen. Data for the cln2 rad14 strain (AID 165);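 note: 0% = growth equal to vehicle treated cultures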; details: S. cerevisiae cln2 rad14 strain, at 50.0 µM, active compounds read high
Outline: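 Yeast strain cln2 rad14, bearing defects in cell cycle control and DNA repair, serves as the test system; values reflect growth inhibition compared with vehicle.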

[5] = NCI Yeast Anticancer Drug Screen. Data for the bub3 strain (AID 167); details: S. cerevisiae bub3 mutant strain, at 50.0 µM, active compounds read high
Outline: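 Inhibition values come from growth of compound-treated mutant yeast normalised to vehicle-treated controls.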

[6] = NCI Yeast Anticancer Drug Screen. Data for the mlh1 rad18 strain (AID 175); details: S. cerevisiae mlh1 rad18 strain growth inhibition; at 50.0 µM; active compounds read high
Outline: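 Steps: expose repair-defective yeast to compound; measure growth; express inhibition against vehicle-treated controls.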

Measured: growth inhibition

CC1CCCC(=O)CCC1
inactive: [1] 2.9% | [2] -4.6% | [3] -9.05% | [4] 7.15% | [5] 10.8% | [6] 2.55%

C/C(O)=C(\C=NC(=S)c1ccncc1)C(=O)Nc1ccccc1C
inactive: [1] -26.4% | [2] -37.6% | [3] -4.8% | [4] 13.3% | [5] -4.5% | [6] -26.9%

CCCN(CCC)C1=Nc2ccccc2-n2cnnc2C1
inactive: [1] -22.4% | [2] 3.45% | [3] -25.6% | [4] 3.1% | [5] -2.25% | [6] -11.4%

O=C(Nc1ccccc1Cl)Oc1ccc(Cl)cc1Cc1ccccc1
active: [1] 99.7% | [2] 99.7% | [3] 99.7% | [4] 99.7% | [5] 99.7% | [6] 99.7%

O=C(Nc1ccccc1[N+](=O)[O-])OCCOc1ccccc1
inactive: [1] 1.65% | [2] 21.2% | [3] 6.8% | [4] -7.2% | [5] 30.8% | [6] -9.85%

CCOC(=O)C1CCc2ccccc2C1=O (stereo not drawn)
inactive: [1] -2.95% | [2] -12.3% | [3] 5.85% | [4] -3.35% | [5] 14.6% | [6] -4.95%

Cc1ccc(CCOC(=O)Nc2ccccc2)cc1
inactive: [1] -7.55% | [2] 6.4% | [3] -3.25% | [4] -13.1% | [5] 1.8% | [6] 17.2%

CCCCOCC(=O)NC1CCCCC1
inactive: [1] 29.9% | [2] -30.4% | [3] -39.4% | [4] -10.2% | [5] -24.1% | [6] 33.6%

CN1CCCC1=Nc1ccc([N+](=O)[O-])cc1
inactive: [1] 23.1% | [2] -3.55% | [3] 23% | [4] -29.3% | [5] -11.9% | [6] 25.9%

N#C/C(=C\c1cccnc1)c1ccc(Br)cc1
active: [6] 70%
inactive: [1] 59.4% | [2] 36.4% | [3] 41.8% | [4] 14.3% | [5] 43.5%

CC1CCC(C(C)C)C(OS(=O)(=O)c2ccccc2)C1 (stereo not drawn)
inactive: [1] 0.1% | [2] -26.7% | [3] -10.4% | [4] 17.3% | [5] 11.6% | [6] 1.8%

COc1cc(C(=O)O)c(I)c(OC)c1OC
inactive: [1] -10.9% | [2] -5.85% | [3] -6.25% | [4] -4.85% | [5] 3.6% | [6] -9.65%

Clc1ccc(C2N3CCCCC3[C@@H]3c4[nH]c5ccccc5c4CCN23)cc1 (stereo partly drawn)
inactive: [1] -11.7% | [2] -10.8% | [3] -4.7% | [4] -4.65% | [5] 0.3% | [6] -8.5%

CCOC(=O)Nc1ccccc1
inactive: [1] -1.65% | [2] 12.3% | [3] 1.55% | [4] -4.15% | [5] -6.8% | [6] 22.7%

CC1(C)C(CBr)=[N+]([O-])C(C)(C)N1O
inactive: [1] 4.8% | [2] -0.6% | [3] -15.2% | [4] 13.6% | [5] -12.9% | [6] 21.6%

CC1CC=C2C=C(Cl)C=CC2(C)C1C (stereo not drawn)
inactive: [1] 1.8% | [2] 3.55% | [3] -2.85% | [4] -9.2% | [5] 9% | [6] -1.85%

CCOC(=O)/C(C#N)=C\N(C)C
inactive: [1] 8.75% | [2] -12.7% | [3] 5.65% | [4] 5.65% | [5] 9.65% | [6] 13.5%

CC(C)C(O)(C(=O)O)C(C)C
inactive: [1] 11.1% | [2] -11% | [3] -4.1% | [4] -4.3% | [5] -17.9% | [6] -1.15%

CC(=O)On1c(-c2ccccc2-c2nc3ccccc3n2OC(C)=O)nc2ccccc21
inactive: [1] 10% | [2] 14.4% | [3] 13.4% | [4] 8.9% | [5] -5.05% | [6] 2.75%

COCC(C)(c1cn(C)c2ccccc12)c1cn(C)c2ccccc12
inactive: [1] -2.5% | [2] -19.2% | [3] -11.4% | [4] -17.9% | [5] 5.05% | [6] -10.1%

CC(C)CC(CC(C)C)NCC(C)OC(=O)c1ccc(N(C)C)cc1 (stereo not drawn)
inactive: [1] 57.5% | [2] -4.2% | [3] 20.2% | [4] -7.55% | [5] 2.6% | [6] 1.3%

C=CS(=O)(=O)c1ccc(NC(=O)Nc2ccc(Cl)cc2)cc1
inactive: [1] -0.55% | [2] 1.7% | [3] -8.8% | [4] 12.8% | [5] 1.25% | [6] 5.85%

CCOC(=O)NC(=O)c1cn(CCCCCOC(=O)NCCCCCCNC(=O)OCCCCCn2cc(C(=O)NC(=O)OCC)c(=O)[nH]c2=O)c(=O)[nH]c1=O
inactive: [1] 20.6% | [2] 13.2% | [3] 12.6% | [4] 21.9% | [5] 6.7% | [6] 24.1%

COc1ccc2cc1Oc1ccc(cc1)CC1c3cc(c(OC)cc3CCN1C)Oc1c(O)c(OC)cc3c1C(C2)N(C)CC3 (stereo not drawn)
inactive: [1] 14.6% | [2] -10.4% | [3] 10.8% | [4] 16.2% | [5] 15.8% | [6] 1.95%

COc1cc(C2C(C(=O)O)=C(COC(C)=O)Oc3cc4c(cc32)OCO4)cc(OC)c1OC (stereo not drawn)
inactive: [1] -9.9% | [2] -15.4% | [3] -25.4% | [4] -19.2% | [5] -4.1% | [6] -8.6%

CN(CCC1(C)C(=O)CCc2ccccc21)Cc1ccccc1 (stereo not drawn)
inactive: [1] 12.9% | [2] 21.8% | [3] 22.8% | [4] 30.9% | [5] 14.1% | [6] 17.1%

O=C(CCC/C(CC(=O)c1ccc(Cl)cc1)=N\NC(=O)c1cc2ccccc2cc1O)Nc1cccc([N+](=O)[O-])c1
inactive: [1] 52% | [2] 47.2% | [3] 52.9% | [4] 25.6% | [5] 6% | [6] 56.8%

O=C(c1ccccc1)c1cccs1
inactive: [1] -19.3% | [2] -1.9% | [3] -12.7% | [4] -45.6% | [5] -14.5% | [6] -17.9%

N#CCCN1CCCC1=O
inactive: [1] -11.8% | [2] -7.55% | [3] -12.5% | [4] -22.4% | [5] 6% | [6] 6.15%

Cc1n[nH]c(=O)n1N1C(=O)c2ccccc2C1=O
inactive: [1] -1.25% | [2] -10.1% | [3] -25.7% | [4] -3.45% | [5] -19.6% | [6] -26.6%

N=C(N)C1CC1
inactive: [1] -6.75% | [2] -9.5% | [3] -8.9% | [4] 12.8% | [5] 2.4% | [6] -13.2%

C=CCCN=C(SC)SC
inactive: [1] 3.8% | [2] 20.9% | [3] 16.2% | [4] -11.1% | [5] -0.9% | [6] 4.4%

N#C/C(=C/n1c(=S)sc2ccccc21)c1nc2ccccc2s1
inactive: [1] 11.8% | [2] 14.7% | [3] 49.6% | [4] 24.9% | [5] 23.4% | [6] 30.8%

CC/C(=N/N(C)C)C(=O)O
inactive: [1] -29.4% | [2] -3.9% | [3] -5.3% | [4] -10.6% | [5] -17.1% | [6] -16.3%

O=C(/C=C/C=C/c1ccccc1)CCc1ccccc1
inactive: [1] 6.75% | [2] 17.2% | [3] 24.2% | [4] 30.6% | [5] 16.2% | [6] -29.4%

CC(=O)Nc1ccc(S(=O)(=O)n2c(=O)oc3cc(Br)ccc32)cc1
inactive: [1] 7.4% | [2] 3.35% | [3] -7% | [4] 2.35% | [5] 0.05% | [6] 0.65%

O=C1/C(=C/c2ccc(O)c(O)c2)CC/C1=C\c1ccc(O)c(O)c1
inactive: [1] -18.9% | [2] -23.9% | [3] -21% | [4] 10.9% | [5] -16.1% | [6] -22.6%

CC(=O)n1nc(Cl)c2cccnc2c1=O
inactive: [1] 11.8% | [2] -1.1% | [3] 4.3% | [4] 1.55% | [5] -0.4% | [6] 8.85%
